This experiment has as its target Eukaryotic translation initiation factor 4H (Homo sapiens) (UniProt Q15056). As to the kind of experiment: eIF4H binding inhibition – biochemical, uHTS, fluorescence polarization, translation initiation inhibitor project, primary screen (AID 2012).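 Note: calls also rest on retests at 20 µM and on dose response follow-up.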 As to conditions: eIF4H fluorescence polarization binding assay, stronger effect = higher value. On the technique in general: In fluorescence polarisation assays a small probe gives low polarisation when free and higher when bound to something large.

Molecules are shown by their SMILES. The campaign covered roughly 290,000 compounds. About 2,700 (0.93%) were called active. The rule behind the calls is not given here. The entries come from a sample that favours actives as a whole.

Regarding `Cc1ccc(C)c(SCc2nc3sc(C(=O)O)c(C)c3c(=O)[nH]2)c1`, the inhibition (in general, the drop in the measured response relative to a control, in per cent) (at 35 µM) is 2.9% (inactive).
Consider `CCC(C(=O)NC1CCCC1)N(C(=O)Cn1nnc(-c2ccc(C)o2)n1)c1ccc(OC)c(OC)c1` (stereo unspecified), for which, under “at 35 µM”, the inhibition is 5.7% (inactive).
`Cn1cccc1C(=O)N1CCc2ccccc2C1`: the inhibition (at 35 µM) is -1.9% (inactive).
For the compound `CN1CCc2c(sc3c2c(NCc2ccco2)nc2nnnn23)C1`, where the note is “at 35 µM”, the inhibition was 68% (active).
Regarding `CS(=O)(=O)N1CCCC(C(=O)Nc2ccccc2C(F)(F)F)C1` (stereo unspecified), under “at 35 µM”, the inhibition is -2% (inactive).
As for `NC(=O)CN1CCCC1c1ccc2c(c1)OCCO2` (stereo unspecified), the inhibition (at 35 µM) was 4.2% (inactive).
For `N#CC1=C(N)N(c2ccc(F)cc2)C(=O)C1`, under “at 35 µM”, the inhibition was 50% (active).
As to `CCOC(=O)C(C)Sc1nnc(CSc2nc3nc(C)cc(C)n3n2)o1` (stereo unspecified), the inhibition (at 35 µM) is -7.5% (inactive).
The same measure, in the same setting: for `Cc1cc(NC(=O)CN2CCCC(C)C2)n(-c2nc3ccccc3s2)n1` (stereo unspecified) the value was -0.6% (inactive); for `CCSc1nnc(NC(=O)c2ccc(C)cc2)s1`, -9.1% (inactive); for `COc1ccc(O)c(C(=O)c2cnc3c(c2)c(-c2ccc(F)cc2)c(C#N)c(=O)n3C)c1`, -3.7% (inactive).
On to `O=C(O)CC(c1ccccc1F)N1Cc2ccccc2C1=O` (stereo unspecified), for which the inhibition (at 35 µM) was 0.1% (inactive).
On the same count and under the same terms, for `Cc1cc(/C=N/Nc2ccc([N+](=O)[O-])cn2)c(C)n1-c1cccc(C(=O)O)c1` the value was 54.4% (active).
Turning to `Cc1ccc2c(c1)N(CC(=O)N1CCC(C)CC1)C(=O)c1cccnc1O2`, where the note is “at 35 µM”, the inhibition was -17.4% (inactive).
Consider `O=C(CCCN1C(=O)/C(=C/c2ccco2)SC1=S)Nc1ccccc1`, for which the inhibition is, setting by setting: (at 35 µM) 77.4% (inactive); (confirmation average, at 20 µM) 3.8%.
In the case of `CC1CN(C(=O)CCC(=O)NCCCN2CCC(Cc3ccccc3)CC2)c2cc(Cl)ccc2O1` (stereo unspecified), the inhibition (at 35 µM) is 6% (inactive).
As for `O=C(CC12CC3CC(CC(C3)C1)C2)NCc1ccco1`, the inhibition (at 35 µM) is -1% (inactive).
With `COc1ccc(C(=O)C2CCCN(C(=O)c3ccc(OC)o3)C2)c(C)c1` (stereo unspecified), under “at 35 µM”, the inhibition was -2.6% (inactive).
As to `Cc1cc(C(=O)COC(=O)CNC(=O)c2ccc(F)cc2)c(C)n1Cc1ccco1`, the inhibition runs as follows: (at 35 µM) 86.4% (inactive); (confirmation average, at 20 µM) -10.3%.
In the case of `Cc1cc(C)n(Cc2cnc(N3CCOCC3)s2)n1`, the inhibition (at 35 µM) was -7.9% (active) and the inhibition (confirmation average, at 20 µM) came to 107%.
As to `Cc1ccccc1NC(=O)CCNS(=O)(=O)c1ccc2[nH]c(=O)oc2c1`, the inhibition (at 35 µM) is -5.4% (inactive).
For `CC(=O)c1ccc(N2CCN(C(=O)C3CCN(S(=O)(=O)c4ccc5c(c4)CC(C)N5C(=O)C4CC4)CC3)CC2)cc1` (stereo unspecified), for the setting “at 35 µM”, the inhibition was -9.3% (inactive).
As to `O=C(CN1CCc2cc3c(cc2C1)OCCCO3)Nc1ccccc1`, the inhibition (at 35 µM) was 4.5% (inactive).
`COc1ccc(OC)c(-n2nnnc2SCC(=O)Nc2cc(C)ccc2OC)c1`: the inhibition (at 35 µM) is 0% (inactive).
`Cn1c(N)cc(-c2ccc(F)cc2)c(C#N)c1=O`: the inhibition by setting is: (at 35 µM) -11% (active); (confirmation average, at 20 µM) 108%.
Turning to `CCCc1cc(=O)n2[nH]c(C)c(-c3ccc(Cl)cc3)c2n1`, the inhibition (at 35 µM) is 11.3% (inactive).
For the compound `O=C(Nc1ncc2c(n1)-c1ccccc1OC2)c1ccc(Cl)cc1`, under “at 35 µM”, the inhibition was -10.3% (inactive).
Consider `COc1ccccc1CCNC(=O)c1c(C)nn(CC(C)C)c1Cl`, for which, for the setting “at 35 µM”, the inhibition was -10.7% (inactive).
Still for that read-out and setting: for `COc1ccc(C2CC(c3ccc([N+](=O)[O-])cc3)=NN2C(C)=O)cc1` (stereo unspecified) the value was 2.5% (inactive); for `COc1ccc(N2CCN(C(=S)Nc3ccc(S(N)(=O)=O)cc3)CC2)cc1`, -13.4% (inactive).
In the case of `COC(=O)c1sccc1NC(=O)COc1ccc(Cl)cc1`, the inhibition was -2% (active) (at 35 µM) and 90% (confirmation average, at 20 µM).
In the case of `CCOc1cc(/C=C2\SC(N3CCCC(C)C3)=NC2=O)ccc1O` (stereo unspecified), the inhibition (at 35 µM) is 1.3% (inactive).
Take `COC(=O)c1ccc(COc2ccc(/C=C/C(=O)c3ccc(OC)c(CSCC(=O)O)c3)cc2OC)cc1`: the inhibition (at 35 µM) was 81% (active) and the inhibition (confirmation average, at 20 µM) turned out to be 68.7%.
`CCc1cccc(C)c1NC(=O)CSc1nnc(-c2ccco2)n1N`: the inhibition (at 35 µM) is 6.1% (inactive).
For `O=C(NC(=S)Nc1ccc(S(=O)(=O)N2CCOCC2)cc1)c1ccccc1[N+](=O)[O-]`, the inhibition (at 35 µM) was 6.8% (inactive).
Take `COc1cc(/C=N\Nc2ccc([N+](=O)[O-])cn2)ccc1OCC(=O)O`: the inhibition (at 35 µM) is -3.4% (inactive).
On the same count and under the same terms, for `CN1/C(=C\C(=O)c2cccnc2Cl)C(C)(C)c2ccccc21` the value was -6.3% (inactive); for `Cc1nc(N2CCOCC2)sc1C(=O)NN`, 0.1% (inactive); for `O=C(N/N=C/c1cc(Cl)cc([N+](=O)[O-])c1O)C(O)(c1ccccc1)c1ccccc1`, 1.2% (inactive).
For `Cc1ccc(N2NC(=O)/C(=C/C=C/c3ccco3)C2=O)cc1C`, the inhibition (at 35 µM) was 45.7% (inactive).
In the case of `CCOC(=O)C(Cc1ccccc1)NC(=O)CCC(=O)c1ccc(OC)cc1` (stereo unspecified), the inhibition (at 35 µM) is -3.3% (inactive).
As to `CCOC(=O)c1c(S(=O)(=O)NCC(=O)Nc2ccc(C)cc2)c(C)n(C)c1C`, the inhibition (at 35 µM) was -0.1% (inactive).
On to `COc1ccc(-c2nn(-c3ccccc3)cc2/C=C2/SC(=S)N(CCCC(=O)O)C2=O)c(C)c1`, for which the inhibition (at 35 µM) was 15.2% (inactive).
On to `Cc1cc(=O)n2[nH]c(-c3sccc3-n3c(C)ccc3C)cc2n1`, for which the inhibition was 93.9% (active) (at 35 µM) and 97.8% (confirmation average, at 20 µM).

Values taken from PubChem BioAssay AID2012 (Sanford-Burnham Center for Chemical Genomics, 2009).
